This note sets out measurements from PubChem BioAssay (NCATS).

Each structure is given as a SMILES string. Where “and” joins values, the source holds several entries; their conditions need not be identical. Equal values may be shown once. Records with an inconclusive call do not appear. Where a call stands in place of a potency, no number is given. Unmarked numbers belong to inactive results. Calls of active or inactive are those of the source. The call rests on the fitted dose curve; in most records, active means well fitted cell-killing curve with a large enough effect; inconclusive means small, poorly fitted or top-dose-only effect, or effect the other way; inactive means no such curve, though single readings can be large or run the other way.
Potency means the concentration at half of the fitted maximal effect.

A short description of the assay: Viability qHTS for spleen associated tyrosine kinase inhibitor (SYKi) drug resistant MV4-11 cells (AID 1963824). Further: nearly all actives have a fitted effect of over 35% in size. As to conditions: SYKi-resistant MV4-11 viability, CellTiter-Glo, 72 h; series mostly up to 45 µM. The source says:
Department of Medicine, Hematology/Oncology
University Hospital Frankfurt, Germany.
Trials have shown promising clinical activity of the selective SYK inhibitor entospletinib in patients with high expressing HOXA9/MEIS1 acute leukemias. As the development of resistance mechanisms is a common problem in the use of targeted drugs, we performed a chemical library screen to identify drug sensitivities in SYK inhibitor resistant AML cells. […] Glucocorticoids are potent immunosuppressants which work in part by inhibiting the transcription of cytokine genes.
Described herein is a viability screen to look for activity in the SYK inhibitor drug resistant cell line against four NCATS compound libraries (MIPE 5.0, NPC, NPACT, and Kinase) totaling 11372 compounds. Active hits were reacquired for confirmation and further secondary assay testing.
SEQUENCE No. (e.g., 1, 2, 3, etc.); […] (e.g., Cells, Incubation, Reagent, etc.); VALUE; DESCRIPTION.
1; Media; 2uL; white, solid-bottom Corning assay plate.
2; Compounds; 23nL; Echo acoustic dispenser.
3; Cell; 5uL; 500 cells per well.
4: Incubation; 72hr; 37 C, 5% CO2, 95% humidity.
5; Reagent; 3uL; CellTiter-Glo reagent (Promega).
6; Incubation; 10min; room temperature.
7; Detection; Luminescence; ViewLux plate reader (PerkinElmer).
NOTES (numbers refer to Sequence numbers above
1. Quantitative high-throughput screening (qHTS) of small molecule compounds was conducted on drug resistant SYKi MV4-11 cell line.
2. Twenty-three nanoliter of small molecule compounds were added to each assay plates using the Echo acoustic dispenser (Beckman Coulter).
3. Cells were seeded into the assay plates at a final density of 500 cells in 5uL of media per well using the Multidrop Combi dispenser.
4. Plates were covered with stainless steel gasketed lids and incubated for 72 hours at standard cell culture conditions.
5. Viability was assessed by adding 3uL of CellTiter-Glo detection reagent (Promega).
6. Plates were covered with gasket lids and incubated for 10 minutes at room temperature.
7. Luminescence was measured on a ViewLux plate reader (PerkinElmer).
Background: In qHTS, concentration-response curves come from the screen itself.
Consider `COc1cc(C2Oc3c(OC)cc(CCCO)cc3C2CO)ccc1O[C@H]1O[C@H](C)[C@@H](O)[C@H](O)[C@@H]1O` (stereo not given in full), for which the Potency entry was “inactive”.

Regarding `O=C(N/N=C/c1ccc([N+](=O)[O-])o1)c1ccc(O)cc1`, the Potency was 16.8 µM (active).

As for `Cc1c(O)cc2c(c1O)COC1(O)CCCOC21` (stereo not given), the Potency entry is “inactive”.

As to `CC(=O)NC(CCC(=O)O)C(=O)NCCc1ccc(O)cc1` (stereo not given), the Potency result was “inactive”.

As for `C/C=C/C=C/C(=O)OC1CC/C=C/C(O)C(O)C(CCC)OC1=O` (stereo not given), the Potency result was “inactive”.

For `C[C@H]1/C=C/C=C/C=C/C=C/C=C/[C@@H](O)[C@H](C(=O)O)[C@H](O)C[C@H](O)CCC[C@H](O)C[C@H](O)C[C@H](O)[C@@H](C)C(=O)O[C@@H]1C`, the Potency result is “inactive”.

Consider `COc1cc(N2CCC(N3CCN(C)CC3)CC2)ccc1Nc1ncnc(Nc2ccccc2S(=O)(=O)C(C)C)n1`, for which the Potency is 2.06 µM (active) and 2.63 µM (active).

For the molecule `C[C@@H](Nc1ncnc2[nH]c(-c3ccc(O)cc3)cc12)c1ccccc1`, the Potency was 5.17 µM (active) and 10.5 µM (active).

In the case of `C/C=C(\C)C(=O)OCC1OC(OC2OC(COC(=O)/C(C)=C/C)C(OC3OC(CO)C(OC(=O)/C(C)=C/C)C(OC(=O)/C(C)=C/C)C3O)C(O)C2O)C(O)C(O)C1OC1OC(CO)C(OC(=O)/C(C)=C/C)C(OC(=O)/C(C)=C/C)C1O` (stereo not given), the viability, % of control was 58.7% [at 9.25 µM].

As for `Cc1cn(C2C[C@H](O)[C@@H](CO)O2)c(=O)[nH]c1=O` (stereo not given in full), the Potency entry is “inactive”.

For the molecule `CC1CCCC(O)CC(=O)c2c(O)cc(O)cc2CC(=O)O1` (stereo not given), the Potency was 2.02 µM (active).

As to `N/C(=N\N=C\c1ccc(Cl)cc1)N/N=C/c1ccc(Cl)cc1`, the Potency entry was “inactive”.

For `Cc1ccc(-c2nn(C(C)(C)CNC(=O)c3ccncc3)c3ncnc(N)c23)cc1`, the Potency was 6.61 µM (active).

For `C[C@H]1[C@H]2CC[C@H]3[C@@H]4CC=C5C[C@@H](N(C)C)CC[C@]5(C)[C@H]4CC[C@]23CN1C`, the Potency result is “inactive”.

Turning to `COc1c2c(c(C)c3c1C(=O)OC3)O[C@@]1(C)CCC3(C(C)(C)O)OC(=O)CC[C@]3(C)[C@H]1C2` (stereo not given in full), the Potency result is “inactive”.

Turning to `C/C(=C\CO)CC/C=C(\C)C(=O)O[C@@H]1O[C@H](CO)[C@@H](O)[C@H](O)[C@H]1O`, the Potency result was “inactive”.

As to `COc1ccc(C2(C#N)CCC(C(=O)O)CC2)cc1OC1CCCC1` (stereo not given), the Potency result is “inactive”.

For `O=c1[nH]c2ccccc2n1CCN1CCN(c2cccc(C(F)(F)F)c2)CC1`, the Potency is 23.1 µM (active).

For the molecule `C[C@@H]1[C@H]2[C@H](O[C@@H]3O[C@H](CO)[C@@H](O)[C@H](O)[C@H]3O)OC=C(C(=O)O)[C@H]2C[C@@H]1O`, the Potency result is “inactive”.

On to `Nc1cc(C(Cl)=C(Cl)Cl)c(S(N)(=O)=O)cc1S(N)(=O)=O`, for which the Potency result was “inactive”.

Consider `Cc1cc(OCCCS(C)(=O)=O)cc(C)c1-c1cccc(COc2ccc(C3=CC(=O)NS3=O)cc2)c1` (stereo not given), for which the Potency was 5.17 µM (active).

Regarding `CCCS(=O)(=O)Nc1ccc(F)c(C(=O)c2c[nH]c3ncc(Cl)cc23)c1F`, the Potency was 11.8 µM (active).

In the case of `CCN1CCN(Cc2ccc(Nc3ncc(F)c(-c4cc(F)c5nc(C)n(C(C)C)c5c4)n3)nc2)CC1`, the Potency was 366 nM (active) and 417 nM (active).

Turning to `COC(=O)/C=C/C(=O)N(O)CCCCNCc1ccc(COC(=O)Nc2cccc3ccccc23)cc1`, the Potency was 6.51 µM (active).

As to `N[C@H]1Cc2ccccc2N(O)C1=O`, the Potency entry is “inactive”.

Turning to `CN(CCc1ccc(Nc2ncc(-c3cccnc3)s2)cc1)Cc1ccccc1`, the Potency was 0.651 µM (active).

As to `CN[C@@H](C)C(=O)N[C@H](C(=O)N1CCC[C@H]1C(=O)Nc1sc(-c2ncco2)nc1-c1ccccc1)C1CCCCC1`, the Potency was 0.59 µM (active).

Turning to `CCN(CC)Cc1cccc(/C=C/c2nc3ccc(F)cc3c(=O)n2-c2ccccc2Cl)n1`, the Potency was 9.2 µM (active).

On to `CC(C)(O)C1CCC(C)(C2CCC3(C)C4CCC5C(C)(C(=O)OC6OC(CO)C(O)C(O)C6O)C(O)CC(O)C56CC46CCC23C)O1` (stereo not given), for which the Potency result was “inactive”.

In the case of `C[C@@H]1CCC2C(C)(C)[C@H](O)CC[C@]2(C)[C@@]12Cc1c(O)cc3c(c1O2)CN([C@@H](CCC(=O)O)C(=O)O)C3=O` (stereo not given in full), the Potency result is “inactive”.

`C=C(CO)C(=O)O[C@H]1C[C@@]23O[C@@H]2CC/C(=C/[C@H]2OC(=O)C(=C)[C@H]12)CO[C@H]3O`: the Potency was 11.4 µM (active).

Consider `Cc1cc(C)nc(SCC(=O)Nc2ncc(Cc3cccc4ccccc34)s2)n1`, for which the Potency is 10.3 µM (active).

For the molecule `CS(=O)(=O)Nc1ccc([N+](=O)[O-])cc1Oc1ccccc1`, the Potency was 14.8 µM (active).

`CCNC1(C(N)=O)CN(c2nc(C)nc3c(-c4ccc(Cl)cc4)c(-c4ccccc4Cl)nn23)C1`: the Potency is 16.4 µM (active).

Turning to `N#CC1C(=O)Nc2scc(-c3ccc(-c4ccccc4O)cc3)c2C1=O` (stereo not given), the Potency result was “inactive”.

As to `CCOCC(O)COc1ccc(NC(=O)CC[S+](C)C)cc1` (stereo not given), the Potency result was “inactive”.

Take `CC(=O)O[C@@H]1C[C@H](O)[C@@]23CO[C@H](O)[C@]1(C)C2C[C@@H](O)[C@]1(C)C3C(=O)[C@H](OC(C)=O)[C@@]2(C)[C@H](c3ccoc3)C[C@H]3O[C@]321` (stereo not given in full): the Potency is 0.0343 µM (active).

With `CN(C)CCn1cc(S(=O)(=O)c2cccc(F)c2)c2cccnc21`, the Potency entry is “inactive”.

As to `COc1c2c(c(C)c3c1C(=O)OC3)OC1(C)CC(O)C3(O)C(C)(C)OC(=O)CCC3(C)C1C2` (stereo not given), the Potency result is “inactive”.

Take `CC[C@@H]([C@H](C)O)n1ncn(-c2ccc(N3CCN(c4ccc(OC[C@@H]5CO[C@@](Cn6cncn6)(c6ccc(F)cc6F)C5)cc4)CC3)cc2)c1=O`: the Potency is 6.68 µM (active).
